HT1080 IDH1KD tx: toxicity to HT-1080 IDH1 knockdown cells (counter line). HT-1080 IDH1 knockdown viability, ATP luminescence, 48 h. Potency, µM (series often up to 46.1 µM), actives largely listed as cytotoxic. hit rate 2% among 360,000
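Knockdown cells (IDH1KD HT-1080) received compounds 2 h after plating at 750 cells/well and were kept 48 h at 37 °C in 5% FBS RPMI. A CellTiter-Glo luminescence read gave % activity for curve fitting.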
TGFb inhibitor: inhibitors of TGF-b signaling | HepG2 CAGA-GFP TGF-b/SMAD3 reporter, GFP fluorescence, 18 h; TGF-beta stimulated, 500 pg/mL final | Potency, µM (series often up to 46.1 µM), most hits filed as inhibitors | hit rate 1.2% among 410,000; also: nearly all actives have a fitted effect of over 65% in size
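HEPG2 CAGA-GFP, 1000 cells/well; 2 h settle, 37 C; cpd via pin tool; TGF-b 500 pg/mL final; 18 h, 37 C; GFP imaging ex488/em500-530; %Activity normalised to -TGF-b and +DMSO controls; CRC fit, curve class.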
HT1080NT lethal: kills 2HG-producing HT-1080-NT fibrosarcoma cells; HT-1080-NT fibrosarcoma viability, CellTiter-Glo ATP luminescence, 48 h; Potency, µM (doses to about 46.1 µM), hits mostly cytotoxic; hit rate 1.6% among 360,000;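 also: NT is the 2HG producing partner of a matched IDH1 knockdown line; nearly all actives have a fitted effect of over 55% in size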
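Read-out is CellTiter-Glo luminescence after 10 minutes at room temperature, following 48 hours' compound treatment of HT-1080-NT cells (750 cells/well, RPMI, 5% FBS, 37 degrees C).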
HepG2 tox-1: HepG2 cytotoxicity, counter-screen for TGF-b inhibitors | hit rate 0.76% among 410,000 | HepG2 CAGA-GFP viability, ATP luminescence, 18 h | Potency, µM (highest dose often 46.1 µM), actives largely listed as cytotoxic
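CellTiter-Glo luminescence gave cytotoxicity after 18 hours at 37 degrees C. The cells were HepG2 CAGA-GFP in 1% FBS DMEM, stimulated with 500 pg/mL TGF-beta after compound addition. %Activity was normalised to no-cell wells (complete cell-killing) and DMSO (no toxicity), and curves were fitted and classified.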
ATXN2 expr inh: ATXN2 expression inhibition. HEK-293 ATXN2-luciferase reporter, luminescence, 24 h. Potency, µM (top dose mostly 57 µM), actives largely listed as inhibitors. hit rate 0.72% among 360,000; also: nearly all actives have a fitted effect of over 55% in size
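ATXN2-luciferase reporter cells (luciferase flanked by upstream and downstream ATXN2 gene portions) were treated 24 h at 37 °C with compounds at up to 57 uM. SteadyGlo luminescence gave expression; GF-AFC fluorescence gave viability.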
ATXN viability: viability counter-screen for ATXN expression inhibitors. S2 cells (HEK-293 line with an ATXN2-luciferase reporter) viability, CellTiter-Fluor protease fluorescence, 24 h. Potency, µM (doses to about 56.7 µM), most hits filed as cytotoxic. hit rate 0.49% among 400,000; also: nearly all actives have a fitted effect of over 40% in size
TGFb CAGA inh: TGF-b pathway inhibition, cherry-pick retest; AID 720534; HepG2 CAGA-GFP TGF-b reporter, GFP fluorescence, 18 h; cells stimulated with TGF-beta, 500 pg/mL; shares compounds with TGFb inhibitor; Potency, µM (doses to about 46.1 µM), usual class: inhibitors; hit rate 63% among 1,600; also: nearly all actives have a fitted effect of over 65% in size
HepG2 tox-2: counter-screen for TGF-b inhibitors: cytotoxicity in HepG2 cells; hit rate 27% among 1,600; Potency, µM (series often up to 46.1 µM), most hits filed as inhibitors; HepG2 CAGA-GFP viability, ATP luminescence, 18 h; cells stimulated with TGF-beta, 500 pg/mL; shares compounds with TGFb inhibitor; AID 720535; also: nearly all actives have a fitted effect of over 70% in size
TGFb CCL64 inh: TGF-b inhibition, CCL64 orthogonal assay; shares compounds with TGFb inhibitor; CCL64 CAGA-GFP reporter, TGF-b stimulated, GFP fluorescence, 18 h; Potency, µM (doses to about 46.1 µM), most hits filed as inhibitors; hit rate 41% among 1,600; AID 720536; also: nearly all actives have a fitted effect of over 65% in size
COP TGFb inh: validation of TGF-b inhibitors in HepG2 COP promoter reporter | shares compounds with TGFb inhibitor | HepG2 COP-GFP TGF-b reporter, GFP fluorescence, 18 h; cells stimulated by added recombinant TGF-beta | hit rate 3% among 1,600 | Potency, µM (doses to about 46.1 µM), usual class: inhibitors | AID 720537; also: nearly all actives have a fitted effect of over 70% in size
Large screens that a line does not name were inactive (follow-up assays come after a bar, where shown). An excerpt weighted towards active compounds, which were near 3.8% of everything screened. Calls follow the shape of the dose curve; as a rule, active = well fitted curve in the direction sought with a large enough effect; inconclusive = small, poorly fitted or top-dose-only effect, or another doubt; inactive = no such curve, though single readings can be large; an effect the other way counts as inactive or inconclusive.

CCOC(=O)C1=CCN(S(=O)(=O)c2ccc(C)cc2)C1c1cccc(Cl)c1 (stereo not given)	HT1080 IDH1KD tx inconclusive, TGFb inhibitor 10µM, ATXN2 expr inh inconclusive | TGFb CAGA inh 23.1µM | HepG2 tox-2 inactive | TGFb CCL64 inh inactive | COP TGFb inh inactive
N#CC1=C(N)NC(SCc2ccc(Br)cc2)=C(C#N)C12CCCCC2	TGFb inhibitor inconclusive, ATXN viability inconclusive
CCOC(=O)c1sc(NC(=O)Nc2ccc(Cl)cc2)cc1C	HT1080 IDH1KD tx inconclusive, TGFb inhibitor 5.6µM, HT1080NT lethal inconclusive, ATXN2 expr inh inconclusive | TGFb CAGA inh inconclusive | HepG2 tox-2 inconclusive | TGFb CCL64 inh 16µM | COP TGFb inh inactive
CC(C)C[C@H](NC(=O)c1nc[nH]c1C(=O)N1CCN(c2ccccc2)CC1)C(=O)OC(C)(C)C	TGFb inhibitor inconclusive | TGFb CAGA inh inactive | HepG2 tox-2 inactive | TGFb CCL64 inh inactive | COP TGFb inh inactive
Cc1ccc(NC(=S)/N=C(\N)Nc2nc(C)c3cc(C)ccc3n2)c(C)c1	HT1080 IDH1KD tx inconclusive, TGFb inhibitor 10µM | TGFb CAGA inh 4.6µM | HepG2 tox-2 inactive | TGFb CCL64 inh inconclusive | COP TGFb inh inactive
CC(=O)Oc1c(Br)cc(N(C(C)=O)S(=O)(=O)c2ccccc2)c2ccccc12	HT1080 IDH1KD tx inconclusive, TGFb inhibitor 8.91µM, HT1080NT lethal inconclusive, ATXN2 expr inh inconclusive | TGFb CAGA inh 16.4µM | HepG2 tox-2 inconclusive | TGFb CCL64 inh 13µM | COP TGFb inh inconclusive
CN(Cc1ccccc1)C(=O)c1[nH]cnc1C(=O)Nc1cccc(Cl)c1	TGFb inhibitor inconclusive | TGFb CAGA inh inconclusive | HepG2 tox-2 inconclusive | TGFb CCL64 inh inactive | COP TGFb inh inactive
O=[N+]([O-])c1cc2c(c3cccnc13)COCO2	TGFb inhibitor inconclusive | TGFb CAGA inh 18µM | HepG2 tox-2 inactive | TGFb CCL64 inh inactive | COP TGFb inh inactive
Cc1ccc(-c2ccc(CN3C(C)C(=O)N(Cc4cn(CCC5OCCO5)nn4)CCS3(=O)=O)cc2)cc1 (stereo not given)	none
O=C(/C=C/c1ccc(Cl)cc1)c1ccc([N+](=O)[O-])o1	HT1080 IDH1KD tx 13µM, TGFb inhibitor 3.5µM, HT1080NT lethal inconclusive, ATXN2 expr inh inconclusive, ATXN viability 11µM | TGFb CAGA inh 2.9µM | HepG2 tox-2 7.3µM | TGFb CCL64 inh 2.1µM | COP TGFb inh inactive
O=C(Nc1cnn(Cc2ccc(Cl)cc2Cl)c1)c1cc(-c2cccs2)on1	TGFb inhibitor inconclusive, ATXN2 expr inh inconclusive, ATXN viability inconclusive
COc1ccc(-c2nc3ccccn3c2Nc2ccccc2C)cc1	none (no result: TGFb inhibitor, HepG2 tox-1, ATXN2 expr inh, ATXN viability)
CC(C)=CCNc1ncnc2c1c(C#N)cn2C1OC(CO)C(O)C1O (stereo not given)	TGFb inhibitor 4µM, ATXN viability inconclusive | TGFb CAGA inh 0.73µM | HepG2 tox-2 inconclusive | TGFb CCL64 inh inactive | COP TGFb inh inactive
O=C(Nc1csc([N+](=O)[O-])c1)Nc1ccccc1Cl	HT1080 IDH1KD tx inconclusive, TGFb inhibitor 13µM, HT1080NT lethal inconclusive, ATXN2 expr inh inconclusive, ATXN viability inconclusive | TGFb CAGA inh 16µM | HepG2 tox-2 inconclusive | TGFb CCL64 inh inconclusive | COP TGFb inh inactive
